# Most compounds without a hit are left out; they make up all but 22% or so of the library.
# E-sel TNF inh: TNF alpha driven E-selectin expression inhibition; HUVEC TNFa-induced E-selectin immunofluorescence, high content; inhibition, % at 2 µM; 120,000 compounds, 0.71% hits; AID 1246;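 active means inhibition above the batch mean plus 3 SD, and confirmed as a hit on visual image review, cut at about 43% in these data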
# F-actin modifier: cytoskeleton assembly modification; inhibition, % at 2 µM; AID 836; HUVEC TNFa F-actin phalloidin imaging, high content; 91,000 compounds, 0.18% hits;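 active means inhibition above the batch mean plus 3 SD and confirmed as a hit by visual image inspection, cut at about 30% in these data, passing the limit was not always enough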
# CYP2C9 inh: inhibitors of human CYP2C9; CYP2C9 Supersomes, luciferin-H conversion, luminescence; P11712; 96,000 compounds, 20% hits; AID 777; inhibition, % at 5 µM;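 active means blocking of liver enzyme CYP2C9 beyond about 50% at 5 µM, limit read from the data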
# CYP2C19 activ: cytochrome P450 2C19 (human) activation; recombinant CYP2C19, luciferin-H EGE luminescence; active compounds read high; 0 = fully inhibited enzyme, 1 = untreated enzyme; activation factor at 5 µM; 96,000 tested, under 10 active;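 active means activation factor of at least 2 at 5 µM in the primary screen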
# Target sequence (P33261 whole entry, looked up): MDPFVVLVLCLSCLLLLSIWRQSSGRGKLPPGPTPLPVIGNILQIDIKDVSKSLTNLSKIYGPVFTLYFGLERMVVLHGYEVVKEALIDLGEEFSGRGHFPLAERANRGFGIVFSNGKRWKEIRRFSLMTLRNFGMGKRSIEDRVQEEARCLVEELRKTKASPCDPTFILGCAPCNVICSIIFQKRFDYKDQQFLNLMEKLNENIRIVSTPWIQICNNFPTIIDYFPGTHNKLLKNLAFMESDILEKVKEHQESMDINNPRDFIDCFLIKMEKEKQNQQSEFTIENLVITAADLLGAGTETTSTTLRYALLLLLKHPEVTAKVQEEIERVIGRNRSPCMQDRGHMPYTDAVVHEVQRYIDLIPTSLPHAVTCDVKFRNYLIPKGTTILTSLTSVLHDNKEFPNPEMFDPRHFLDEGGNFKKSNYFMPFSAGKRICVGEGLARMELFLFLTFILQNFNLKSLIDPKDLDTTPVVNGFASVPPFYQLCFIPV
# CYP2C19 inh: inhibitors of human CYP2C19. CYP2C19 Supersomes, luciferin-H EGE luminescence, 30 min. inhibition, % at 5 µM. 96,000 compounds, 21% hits. AID 778;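 active means CYP2C19 inhibition above a set limit at 5 µM in the primary screen, cut at about 50% in these data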
# CYP2C9 activ: activators of human CYP2C9; recombinant CYP2C9, luciferin-H conversion, luminescence; active compounds read high; factor 1 = untreated enzyme, 0 = blocked; activation factor at 5 µM; 96,000 compounds, 1.4% hits; AID 1024;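 active means activation factor of 2 or more for CYP2C9 at a 5 µM dose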
# A number is an active result; 0 = inactive; - = not tested or not shown.
SMILES,E-sel TNF inh,F-actin modifier,CYP2C9 inh,CYP2C19 activ,CYP2C19 inh,CYP2C9 activ
S=C(Nc1ccc(Cl)cc1Cl)Nn1cnnc1,0,-,-,-,-,-
Cc1ccc2c(CC(=O)NCc3ccc4c(c3)OCO4)coc2c1,-,0,79,0,52,0
Cc1cc(C)nc(-n2nc(C)cc2NC(=O)CN2CCCC(C)C2)n1 (stereo not given),-,0,0,0,0,0
O=C(NCCC1=CCCCC1)c1ccc2c(c1)N(Cc1ccccc1)C(=O)CS2,0,0,75,0,0,0
O=c1cc(CN2CCN(c3ccccc3)CC2)c2c(ccc3ccccc32)o1,0,-,0,0,0,0
CC(C)(C)c1ccc(C(=O)c2c[nH]c(C(=O)NCc3ccco3)c2)cc1,0,0,0,0,0,0
O=C1C2CCCN2C(c2ccc(F)c(F)c2)N1c1cccc(Cl)c1 (stereo not given),-,0,0,0,50,0
COC(=O)c1cc(Br)c(=O)n(CCN(C(C)C)C(C)C)c1,0,0,0,0,0,0
Cc1ccc(-c2cc(C(F)F)n3ncc(C(=O)N4CCN5CCCC5C4)c3n2)cc1 (stereo not given),0,0,0,0,0,0
COc1ccc(OCc2nnnn2-c2ccccc2)cc1,0,0,0,0,69,0
CCc1ccc(NC(=O)N(CCN(C)C)C(C)c2cccnc2)cc1 (stereo not given),0,0,0,0,0,0
Cn1c(=O)c2ccccc2n(Cc2ccccc2F)c1=O,0,0,0,0,52,0
CC1(C)CC(=O)c2cnn(-c3nc4ccccc4[nH]3)c2C1,0,0,56,0,80,0
CC(C)(C)n1nnnc1C(c1ccc(C#N)cc1)N1CCCC2(CCCCC2)C1 (stereo not given),0,0,0,0,0,0
O=C(OCC(=O)N1CCN(C(=O)COC(=O)c2ccncc2)CC1)c1ccncc1,0,0,0,0,0,0
CC(C)(C)C(=O)C(Cc1ccccc1Cl)n1cncn1 (stereo not given),0,0,0,0,59.5,0
COc1ccc(C(CNC(=O)c2ccc(-n3cnnn3)cc2)N2CCOCC2)cc1 (stereo not given),-,0,0,0,0,0
Cc1ccc2nc(-c3ccc(NC(=O)c4ccco4)cc3)[nH]c2c1,0,0,0,0,0,0
CCOC(=O)CSc1nnc(CCc2nc3ccccc3[nH]2)n1C,0,0,0,0,0,0
Cc1ccc(-c2csc(NC(=O)c3ccc(S(=O)(=O)N4CCc5ccccc54)cc3)n2)cc1,0,-,-,-,-,-
Cc1csc(SCC(=O)c2cc(C)n(Cc3cccs3)c2C)n1,0,0,50,0,84,0
O=C(COc1ccccc1)NCc1cccs1,0,0,0,0,58,0
COCCn1c(C)cc(C(=O)CSc2ccc3ccccc3n2)c1C,0,0,0,0,68,0
COc1ccccc1-c1cc(-c2ccc(C)cc2)nc(SCc2nnc(-c3ccccc3)o2)c1C#N,0,0,69,0,0,0
COc1ccc(CC(=O)N2CC(=O)N(CCc3ccccc3)C(=O)C2)cc1,-,0,0,0,0,0
SMILES,E-sel TNF inh,F-actin modifier,CYP2C9 inh,CYP2C19 activ,CYP2C19 inh,CYP2C9 activ
CN(C(=O)CSc1nc(-c2ccccc2)cn1N)C(c1ccccc1)c1ccccc1,0,0,76,0,0,0
CCOC(=O)c1sc(NC(=O)c2c(C)noc2C)c(C(=O)OCC)c1C,0,0,-,-,-,-
CCc1nnc(NC(=O)CSc2nc3c(cc2C#N)CCC3)s1,0,0,0,0,0,0
COc1ccc(C(C)C)cc1S(=O)(=O)Nc1ccncc1,0,-,-,-,-,-
Cc1ccc(-c2nnn(CC(=O)N(CC(=O)NC3CCCC3)c3cnc4ccccc4c3)n2)o1,0,0,77,0,0,0
Cc1cc(SCNC(=O)c2ccccc2)nc(C(C)C)n1,0,-,-,-,-,-
CN(C)Cc1nc2ccccc2c(=O)n1Cc1nc(-c2cc3ccccc3o2)cs1,0,0,70,0,0,0
CNc1nc(C)c(C(=O)OCc2ccccc2)s1,0,0,53.5,0,84.8,0
CCc1cc(C(=O)NNC(=O)CCl)sc1C,0,-,-,-,-,-
O=C(NCc1ccco1)c1cccc(Nc2nc3ccc(Br)cc3[nH]2)c1,-,0,91,0,0,0
COc1ccccc1N1CCN(C2=CC(=O)CCC2)CC1,0,-,0,0,0,0
COc1ccc(N(C(=O)c2ccco2)C(C(=O)NC2CCCC2)c2ccc(N(C)C)cc2)cc1 (stereo not given),0,0,0,0,0,0
O=C(Nc1ccccc1)N(C1=NCCCCS1)c1ccccc1,0,0,0,0,0,0
CN(C)S(=O)(=O)c1cccc(C(=O)NCc2cccs2)c1,0,0,60,0,51,0
CCC1(C)Cc2c(sc3nnn(Cc4ccccc4Cl)c(=O)c23)CO1 (stereo not given),0,0,76,0,0,0
CCCC1C(C(=O)OCC)=C(C)NC(C)=C1C(=O)OCC,-,0,68,0,94,0
O=C(NCc1ccccn1)C1CCN(S(=O)(=O)N2CCCCC2)CC1,-,0,0,0,0,0
CC(C)N(C(=O)CO/N=C/c1cccc([N+](=O)[O-])c1)C(C)C,0,-,-,-,-,-
CCOc1cc(S(=O)(=O)N(CC)CC)ccc1F,0,0,0,0,95,2.3
CCC1(C)Cc2c(sc3nnn(CC(=O)Nc4ccccc4C)c(=O)c23)CO1 (stereo not given),0,0,0,0,84,0
Oc1ccc2oc3c(c2c1)CCCC3,0,0,0,0,0,0
O=S(=O)(Nc1cccnc1)c1ccc(Cl)c(C(F)(F)F)c1,0,0,57,0,72,0
CCCCNC(=O)Cn1c2c(c(-c3ccccc3Cl)cc1=O)CCC2,0,0,78,0,61,0
O=C(NC1(C(F)(F)F)C(=O)Nc2c1c(=O)[nH]c(=O)n2Cc1ccco1)C1CC1 (stereo not given),0,0,-,-,-,-
COc1cc(C2C(C#N)=C(N)OC3=C2C(=O)CC(C)(C)C3)c([N+](=O)[O-])cc1OC (stereo not given),0,0,0,0,0,0
SMILES,E-sel TNF inh,F-actin modifier,CYP2C9 inh,CYP2C19 activ,CYP2C19 inh,CYP2C9 activ
Cc1ccc(-c2nc3cc(N)ccc3o2)cc1,0,0,0,0,0,0
CCn1c(SCC(=O)NC(C)C)nnc1-c1cccs1,0,0,0,0,0,0
Nc1ccc2c(c1)-c1ccccc1S(=O)(=O)N2,0,0,0,0,0,0
COC(=O)CN(C(=S)Nc1ccc(F)cc1)C1CC(=O)N(c2ccc(OC)cc2)C1=O (stereo not given),0,0,62,0,93,0
COC(=O)c1ccc(NC(=O)CN2CCN(c3ccccc3)CC2)cc1,0,0,0,0,0,0
CCSCCNC(=O)c1cncc(Br)c1,0,0,0,0,0,0
Cc1cccc(C2CC(c3ccc(Br)cc3)Nc3nc(N)nn32)c1 (stereo not given),-,0,0,0,77.0,0
CCCCCOC(=O)CSc1nnc(-c2ccccc2)c(=O)[nH]1,-,0,60,0,0,0
O=C(Nc1cccc(Cl)c1)c1ccc(F)c(S(=O)(=O)NCc2cccs2)c1,0,-,-,-,-,-
COC(=O)C(C)Sc1snnc1-c1ccccc1 (stereo not given),0,0,63.9,0,91.8,0
O=C(COC(=O)c1ccccc1OCC(=O)Nc1ccc(Br)cc1)Nc1ccccc1,0,-,-,-,-,-
CCOC(=O)N1CCN(CCC(=O)Nc2ccccc2OC)CC1,0,0,-,-,-,-
CCCC(c1nnnn1C(C)(C)CC)N1CCN(C2CCCC2)CC1 (stereo not given),0,0,0,0,60,0
C=CCOC(=O)C1=C(C)OC(N)=C(C#N)C1c1c(C)nn(-c2ccccc2)c1Cl (stereo not given),0,0,82.4,0,89.2,0

# Compound activity deposited in PubChem by several laboratories.
